According to PubChem BioAssay (NCATS):
“And” between values parts separate entries of the source, which are not always exact repeats. Equal entries are not always repeated. Records with an inconclusive call do not appear. Unmarked numbers belong to inactive results. The source made the active and inactive calls. Calls come from the whole dose curve; as a rule, active = well fitted cell-killing curve with a large enough effect; inconclusive = small, poorly fitted or top-dose-only effect; inactive = no such curve, though single readings can be large or run the other way.
% is set by controls: 0 for no effect and ±100 for the full control effect; potency is the fitted concentration of half-maximal effect.

Test: qHTS of pediatric cancer cell lines to identify multiple opportunities for drug repurposing: Primary screen for SK-N-SH cells (AID 1347098); note: nearly all actives have a fitted effect of over 65% in size
Details: SK-N-SH viability, CellTiter-Glo luminescence, 48 h; series mostly up to 57 µM; activity change, negative = cytotoxic: at the top concentration
Text: Drug repurposing or repositioning has been offered as a strategy for drug development in oncology programs. This approach has special potential for childhood cancers and other rare or orphan diseases, where the expected return on new drug development has been a disincentive to pharmaceuticals.
In this project we exploit the poly-pharmacology of drugs to discover new indications via phenotypic screening of a panel of 19 well-characterized cell lines derived from solid tumors seen in children and adolescents. The goal is to identify approved drugs with previously unrecognized anticancer properties that has the potential to reveal new mechanisms and biological processes involved in carcinogenesis or drug resistance. We employed a titration-based paradigm (quantitative high-throughput screening or qHTS), where all compounds were tested at multiple concentrations for their effect on cell viability. Concentration-response curves (CRCs) were derived directly from the primary screen, and both potency and efficacy values were used to identify compounds with robust bioactivity profiles. We screened the NIH Chemical Genomics Center (NCGC) Pharmaceutical Collection (NPC) and Mechanism Interrogation Plate (MIPE) small molecule collections of approved and investigational compounds against these cell lines; and measured metabolically active cells after 48 hours of compound treatment as a proxy for cell viability.
Assay Submitter: Nathalia J. Martinez, National Center for Advancing Translational Sciences, National Institutes of Health, Rockville, MD, USA; email: natalia.martinez@nih.gov
[1] Shen, M et al. Quantitative high-throughput phenotypic screening of pediatric cancer cell lines identifies multiple opportunities for drug repurposing. Oncotarget 2017 Dec 19;9(4):4758-4772. PMID 29435139.
The cells were obtained from University of North Carolina (UNC), Pediatric Preclinical Testing Program (PPT), and Coriell Institute (CI).
qHTS cell viability assay:
Cells were assayed in growth media at a density of 500-1,000 cells/well. Five microliters of cells were dispensed into 1,536-well, white, solid-bottom, TC-treated plates (Greiner Bio One) using a multidrop dispenser and incubated at 37 degrees C, 5% CO2, under a humidified atmosphere for 5 hours. Twenty-three nanoliters of compounds and controls (neutral control DMSO or positive control bortezomib at final concentration of 2.3 µM) were subsequently transferred by Kalypsys pintool. For primary screens, the MIPE collection was tested at 11-point dilutions (final concentrations range from 0.78 nM to 46 µM) and the NPC collection at 8-point dilutions (final concentrations range from 0.59 nM to 46 µM). Compounds tested in follow-up screens were assayed at 11-point dilutions. Cells were incubated for 48 hours, followed by addition of 3 µL of CellTiter-Glo (Promega). After a 15 min incubation at room temperature, samples were analyzed for luminescence intensity using a ViewLux High-throughput CCD imager equipped with clear filters.
In the case of `Cc1nnc(C(=O)NC(C)(C)c2nc(C(=O)NCc3ccc(F)cc3)c(O)c(=O)n2C)o1`, the Potency is reported as “inactive”. For `CC1CC2C3CCC4=CC(=O)C=C[C@]4(C)[C@@]3(F)[C@@H](O)C[C@]2(C)[C@@]1(O)C(=O)CO` (stereo not given in full), the “activity change, negative = cytotoxic” value was 18%. In the case of `Clc1ccccc1CN1CCc2sccc2C1`, the “activity change, negative = cytotoxic” value is reported as -19.1%. For `N=C(N)c1ccc(OCCCCCOc2ccc(C(=N)N)cc2)cc1`, the Potency was 9.61 µM (active). In the case of `O=c1cc(O)c(Cl)c[nH]1`, the “activity change, negative = cytotoxic” value is reported as -1.01%. With `CC(C)(Sc1cc(C(C)(C)C)c(O)c(C(C)(C)C)c1)Sc1cc(C(C)(C)C)c(O)c(C(C)(C)C)c1` the Potency was “inactive”. For `O=C(O)c1cn(C2CC2)c2cc(N3CCNCC3)c(F)cc2c1=O`, the Potency was “inactive”. In the case of `CCN(CC)CCn1c(=O)c(Cc2ccc(OC)cc2)nc2ccccc21`, the “activity change, negative = cytotoxic” value is reported as -7.6%. In the case of `Cc1cccc(N(C)C(=S)Oc2ccc3ccccc3c2)c1`, the Potency is reported as 15.2 µM (active). In the case of `O=S(=O)(O)CCS`, the Potency is reported as “inactive”. In the case of `O=C(NCC1CN(c2ccc(N3CCOCC3=O)cc2)C(=O)O1)c1ccc(Cl)s1` (stereo not given), the Potency is reported as “inactive”. In the case of `CNNCc1ccc(C(=O)NC(C)C)cc1`, the “activity change, negative = cytotoxic” value is reported as 2.71%. For `CCc1c2c(nc3ccc(OC(=O)N4CCC(N5CCCCC5)CC4)cc13)-c1cc3c(c(=O)n1C2)COC(=O)[C@]3(O)CC`, the Potency was 7.7 µM (active). With `COc1cccc(N(C)C(=S)Oc2ccc3c(c2)CCCC3)n1` the Potency was “inactive”. For `CC(=O)CC(c1ccccc1)c1c(O)c2ccccc2oc1=O` (stereo not given), the “activity change, negative = cytotoxic” value was -0.664%. With `CO[C@@]12[C@H](COC(N)=O)C3=C(C(=O)C(C)=C(N)C3=O)N1C[C@@H]1N[C@@H]12` the Potency was 1.72 µM (active) and 8.57 µM (active). For `CNCC[C@H](Oc1cccc2ccccc12)c1cccs1`, the Potency was 19.4 µM (active) and 5.41 µM (active). With `NC(=O)c1cccc(N)c1` the “activity change, negative = cytotoxic” value was 4.01%. In the case of `O=C(O)c1cccnc1`, the Potency is reported as “inactive”. For `CN(Cc1cc(Br)cc(Br)c1N)C1CCCCC1`, the Potency was “inactive”. For `C[C@@H]1C[C@H]2[C@@H]3CCC4=CC(=O)C=C[C@]4(C)[C@@]3(Cl)[C@@H](O)C[C@]2(C)[C@@]1(OC(=O)c1ccco1)C(=O)CCl`, the Potency was 19.2 µM (active). With `CN1CCCC(n2nc(Cc3ccc(Cl)cc3)c3ccccc3c2=O)CC1` (stereo not given) the Potency was 27.3 µM (active) and 4.82 µM (active). For `C[C@@H]1CN(c2c(F)c(N)c3c(=O)c(C(=O)O)cn(C4CC4)c3c2F)C[C@H](C)N1`, the Potency was “inactive”. For `Cc1c(-c2ccc(O)cc2)n(Cc2ccc(OCCN3CCCCCC3)cc2)c2ccc(O)cc12`, the “activity change, negative = cytotoxic” value was 18.9%. With `COc1cc2nc(N3CCCN(C)CC3)nc(NC3CCN(Cc4ccccc4)CC3)c2cc1OC` the Potency was 9.61 µM (active). With `O[C@@H](CNC[C@H](O)[C@H]1CCc2cc(F)ccc2O1)[C@@H]1CCc2cc(F)ccc2O1` the Potency was 27.3 µM (active). With `CC(=O)Oc1ccccc1C(=O)Nc1ncc([N+](=O)[O-])s1` the “activity change, negative = cytotoxic” value was 0.283% [at 115 µM]. In the case of `CC(C)NCC(O)c1ccc(NS(C)(=O)=O)cc1` (stereo not given), the “activity change, negative = cytotoxic” value is reported as 20.9%. With `NC(N)=NC(N)=NCCc1ccccc1` the Potency was “inactive”. With `OCc1ccc(-c2nn(Cc3ccccc3)c3ccccc23)o1` the “activity change, negative = cytotoxic” value was -7.92%. For `OC(Cn1cncn1)(Cn1cncn1)c1ccc(F)cc1F`, the Potency was “inactive”. With `CN(C)c1ccc(C(=C2C=CC(=[N+](C)C)C=C2)c2ccc(N(C)C)cc2)cc1` the Potency was 1.09 µM (active) and 2.41 µM (active). With `CCN[C@H]1C[C@H](C)S(=O)(=O)c2sc(S(N)(=O)=O)cc21` the Potency was “inactive”. In the case of `CC1=CC(=O)c2ccccc2C1=O`, the Potency is reported as 21.7 µM (active). In the case of `Cn1nnc2c(C(N)=O)ncn2c1=O`, the Potency is reported as “inactive”. With `COc1c(N2CCNC(C)C2)c(F)cc2c(=O)c(C(=O)O)cn(C3CC3)c12` (stereo not given) the Potency was “inactive”. In the case of `NNC(=O)c1ccncc1`, the Potency is reported as “inactive”. With `CC1=NN(c2ccccc2)C(=O)C1` the Potency was “inactive”. With `Oc1c(Cl)cc(Cl)c2cccnc12` the Potency was 3.86 µM (active) and 30.4 µM (active). In the case of `COC(=O)Nc1nc2ccc(Sc3ccccc3)cc2[nH]1`, the “activity change, negative = cytotoxic” value is reported as -21.2%.
